Several values for one entry are separate records, joined by “and”; a condition that tells them apart may be missing. Equal entries are not always repeated.
System: H9c2
Test: protection of cardiomyocytes from stress damage, SAR follow-up, cell-based, panel, H9c2 and HL-1, ATP luminescence, set 2 (AID 651871);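 further: cells exposed to stressor for 2 h before ATP readout; reference of the scale not given here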
Settings: H9c2/HL-1 cardiomyocytes, 2-deoxyglucose stress, with 2-deoxyglucose; run 7, at 79 µM (top of the series)

SMILES	activity (protection/inhibition)
COc1ccc2c(c1OC)C(=O)N1c3ccccc3C(=O)N(Cc3cccc(Cl)c3Cl)C21 (stereo not drawn)	73.7% and 71.7% and -5.58%
CCOC(=O)c1cccc(NC(=O)CNC(=O)c2cc(-c3cc(OC)c(OC)c(OC)c3)nc3ccccc23)c1	77%
COc1ccc2nc(-c3cc(OC)c(OC)c(OC)c3)cc(C(=O)NCC(=O)Nc3ccc(C(C)=O)cc3)c2c1	66.5%
